Experimental data taken from paper PMC9838217, “Structure of SALL4 zinc finger domain reveals link between AT-rich DNA binding and Okihiro syndrome”.
Numbering of substitutions follows the chain as printed.

What was measured:
Experiment in all cases: HT-SELEX; high values mean tight binding
Conditions in all cases: protein: recombinant; vector His6-GST; dsDNA, one strand shown
[1] = target: T1, SALL4 ZFC4 WT (HT-SELEX) (Mus musculus, UniProt Q8BX22 870-940)
T1 sequence: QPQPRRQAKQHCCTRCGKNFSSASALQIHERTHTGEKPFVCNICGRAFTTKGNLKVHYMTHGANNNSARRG
How it was run: (§1)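 Up to 6 cycles of selection were run in triplicate. In each, purified recombinant mouse SALL4 zinc finger cluster 4 (residues 870–940, 1 µg) was incubated with library DNA (1.5 µg first cycle, 200 ng later) in 100 µl of 10 mM Tris–HCl pH 7.5, 50 mM NaCl, poly(dI-dC), DTT for 10 min at room temperature, then complexes were captured on Ni2+ beads, washed and PCR-amplified; final pools were MiSeq-sequenced and scanned for 6-mers. Binding signal is each canonical k-mer's read fraction as fold change versus the initial random library.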

[2] = target: T2, SALL4 ZFC4 R900W (HT-SELEX) (Mus musculus, UniProt Q8BX22 870-940, R900W)
T2 sequence: T1 sequence with R31W
How it was run: as §1

[3] = target: T3, SALL4 ZFC4 G921D (HT-SELEX) (Mus musculus, UniProt Q8BX22 870-940, G921D)
T3 sequence: T1 sequence with G52D
How it was run: as §1

Sequence	binding signal [1] [fold-change vs cycle 0]	binding signal [2] [fold-change vs cycle 0]	binding signal [3] [fold-change vs cycle 0]
ATGAAT	3.02 ± 0.199	2.16 ± 0.113	1.92 ± 0.161
ATAACG	1.39 ± 0.0783	1.3 ± 0.0579	1.23 ± 0.0819
ACTTCA	1.4 ± 0.0494	1.53 ± 0.0862	–
CCACCA	0.417 ± 0.0318	0.471 ± 0.033	0.582 ± 0.0561
AAGTCT	1.259 ± 0.00421	1.4 ± 0.0184	1.38 ± 0.0691
AAAGAT	2.08 ± 0.0847	2.1 ± 0.102	1.84 ± 0.163
AACCAA	1.22 ± 0.0287	1.31 ± 0.0414	1.28 ± 0.0656
CTCAGA	0.791 ± 0.0265	0.909 ± 0.0246	0.948 ± 0.031
AACGAT	1.21 ± 0.0566	1.27 ± 0.0691	1.23 ± 0.0814
AATGAT	2.25 ± 0.203	2.15 ± 0.135	1.94 ± 0.238
CCCTCC	0.318 ± 0.0193	0.362 ± 0.0224	0.457 ± 0.0716
AACGTA	1.18 ± 0.0508	1.3 ± 0.0339	1.23 ± 0.0704
ACATGG	0.798 ± 0.0238	0.918 ± 0.032	0.959 ± 0.0218
TCTCAA	1.28 ± 0.029	1.413 ± 0.011	1.34 ± 0.061
ACGGAG	0.414 ± 0.0316	0.522 ± 0.0321	0.609 ± 0.0699
GTGCAA	0.539 ± 0.0349	0.616 ± 0.0276	0.721 ± 0.0304
AGAACG	0.692 ± 0.0289	0.817 ± 0.046	0.844 ± 0.0513
AGGTAC	0.804 ± 0.0355	0.942 ± 0.0186	0.9735 ± 0.00829
AAATGC	0.879 ± 0.0146	0.918 ± 0.025	0.969 ± 0.0401
CGTACG	0.303 ± 0.0125	0.389 ± 0.029	0.481 ± 0.0656
ATCCGG	0.352 ± 0.0195	0.41 ± 0.0188	0.52 ± 0.0559

Sequence	binding signal [1] [fold-change vs cycle 0]	binding signal [2] [fold-change vs cycle 0]	binding signal [3] [fold-change vs cycle 0]
CATGGA	0.865 ± 0.0271	0.95 ± 0.0312	0.985 ± 0.0405
ACCCTC	0.489 ± 0.00987	0.562 ± 0.0409	0.66 ± 0.0504
GGCATA	0.502 ± 0.0157	0.562 ± 0.025	0.668 ± 0.0401
AGTTAT	2.81 ± 0.247	2.13 ± 0.15	1.89 ± 0.186
GGTCAA	0.661 ± 0.0198	0.78 ± 0.0273	0.867 ± 0.0299
AATGTA	2.02 ± 0.0563	1.99 ± 0.0939	1.76 ± 0.157
AAGCAA	1.18 ± 0.0487	1.24 ± 0.0583	1.23 ± 0.0475
AGAAGC	0.652 ± 0.0323	0.745 ± 0.0224	0.845 ± 0.0201
AGGTAG	0.817 ± 0.0419	0.986 ± 0.0401	0.998 ± 0.0166
GACTCA	0.768 ± 0.0401	0.889 ± 0.022	0.937 ± 0.0191
AGACAA	1.15 ± 0.0323	1.28 ± 0.0792	1.26 ± 0.0604
ACACCT	0.834 ± 0.0401	0.949 ± 0.0347	0.979 ± 0.022
TACCAA	1.27 ± 0.0357	1.33 ± 0.0163	1.32 ± 0.055
GGGTCA	0.435 ± 0.0224	0.513 ± 0.0178	0.619 ± 0.0472
GAGACC	0.414 ± 0.0124	0.5424 ± 0.00269	0.643 ± 0.0507
CGTTAG	0.723 ± 0.0258	0.82 ± 0.0289	0.902 ± 0.0446
GCCAAA	0.353 ± 0.00667	0.404 ± 0.0166	0.545 ± 0.0739
ACATAA	2.21 ± 0.177	1.96 ± 0.0742	1.75 ± 0.158
ATTCGC	0.463 ± 0.033	0.495 ± 0.0145	0.637 ± 0.0822
CCACAA	0.612 ± 0.0144	0.71 ± 0.0271	0.759 ± 0.0161
CATCAC	0.892 ± 0.0417	0.975 ± 0.0159	1.032 ± 0.00917

Sequence	binding signal [1] [fold-change vs cycle 0]	binding signal [2] [fold-change vs cycle 0]	binding signal [3] [fold-change vs cycle 0]
ACGTCA	0.686 ± 0.00954	0.776 ± 0.0221	0.847 ± 0.0153
AAAAAA	2.68 ± 0.235	1.98 ± 0.146	1.76 ± 0.185
CCTAAA	1.13 ± 0.0805	1.27 ± 0.0327	1.18 ± 0.0527
CTACCA	0.775 ± 0.0319	0.894 ± 0.00977	0.96 ± 0.00989
CATGAC	0.822 ± 0.0546	0.938 ± 0.0407	1 ± 0.0669
ACACTC	0.798 ± 0.0206	0.908 ± 0.0437	0.948 ± 0.0215
AAAGTC	1.1 ± 0.0483	1.25 ± 0.0636	1.24 ± 0.0652
CTCCGA	0.382 ± 0.00698	0.433 ± 0.0122	0.589 ± 0.0734
AGAACA	1.26 ± 0.0155	1.39 ± 0.0297	1.34 ± 0.0563
ATAGGC	0.52 ± 0.0405	0.585 ± 0.0153	0.733 ± 0.0725
TAATAA	5.02 ± 0.619	2.78 ± 0.312	2.32 ± 0.357
CATATA	2.3 ± 0.215	1.91 ± 0.115	1.71 ± 0.163
CCAGTA	0.785 ± 0.049	0.922 ± 0.0301	0.962 ± 0.0332
CCCGTA	0.415 ± 0.0258	0.477 ± 0.0181	0.557 ± 0.0362
ATGCTG	0.649 ± 0.0321	0.712 ± 0.0351	0.801 ± 0.0529
ACTCAA	1.26 ± 0.086	1.42 ± 0.0689	1.35 ± 0.0924
CAGACG	0.352 ± 0.0274	0.442 ± 0.0268	0.571 ± 0.085
TAGACA	1.18 ± 0.0561	1.3 ± 0.0829	1.28 ± 0.0805
GTAGAA	1.21 ± 0.0427	1.36 ± 0.0162	1.27 ± 0.0697
GTATAA	2.08 ± 0.124	1.96 ± 0.165	1.74 ± 0.197
TAAGGA	1.59 ± 0.0522	1.71 ± 0.0756	1.54 ± 0.114

Sequence	binding signal [1] [fold-change vs cycle 0]	binding signal [2] [fold-change vs cycle 0]	binding signal [3] [fold-change vs cycle 0]
ATCACA	1.39 ± 0.0936	1.48 ± 0.0843	1.43 ± 0.11
ATTCGA	1.07 ± 0.0464	1.15 ± 0.0515	1.2 ± 0.0363
GGAGCA	0.352 ± 0.0189	0.423 ± 0.00792	0.543 ± 0.05
CCCCAA	0.421 ± 0.0191	0.471 ± 0.00864	0.561 ± 0.0695
GTTCGA	0.639 ± 0.0126	0.724 ± 0.0149	0.821 ± 0.0291
TACGGA	0.719 ± 0.0383	0.834 ± 0.0149	0.856 ± 0.0265
CGGATC	0.362 ± 0.0382	0.438 ± 0.0155	0.571 ± 0.02
ATGAGA	1.52 ± 0.0648	1.6 ± 0.0511	1.48 ± 0.107
ATGACG	0.724 ± 0.0223	0.789 ± 0.0467	0.852 ± 0.0204
CAGTGG	0.426 ± 0.0423	0.497 ± 0.0328	0.595 ± 0.0248
GACAAC	0.673 ± 0.0124	0.798 ± 0.0444	0.89 ± 0.0263
CTAACA	1.32 ± 0.0481	1.48 ± 0.0428	1.41 ± 0.0893
GTAGAC	0.684 ± 0.0405	0.821 ± 0.033	0.891 ± 0.0118
ATTTAA	3.2 ± 0.134	2.48 ± 0.146	2.15 ± 0.212
AGATTC	1.34 ± 0.0579	1.42 ± 0.0466	1.39 ± 0.0922
ACGAAG	0.736 ± 0.0281	0.869 ± 0.0387	0.9 ± 0.0184
CACCTG	0.456 ± 0.0357	0.549 ± 0.0259	0.631 ± 0.0331
GTAACA	1.36 ± 0.0267	1.52 ± 0.0694	1.39 ± 0.0863
CTTGGA	0.806 ± 0.0506	0.948 ± 0.0291	0.984 ± 0.0463
GTTATA	2.5 ± 0.231	2.05 ± 0.15	1.78 ± 0.179
